Screening results deposited in PubChem by National Center for Advancing Translational Sciences (NCATS).
Sampled rows, rich in hits. Any-hit rate of the full collection: about 7.3%.
SMN2 splice enh – SMN2 splice variant enhancement | Potency, µM (highest dose often 46.1 µM), usual class: activators | AID 1458 | 210,000 compounds, 2.8% hits | HEK293 SMN2-luciferase splicing reporter, luminescence, 30-36 h; also: nearly all actives have a fitted effect of over 55% in size
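qHTS luciferase splicing reporter: luminescence rises when SMN2 exon 7 is included in transfected HEK293 cells. Compound exposure lasted 30-36 h at 37C, with 4.5 mM final sodium butyrate as control, followed by a ONE-Glo read.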
Luc counter – Kinase-Glo luciferase inhibition (counter-screen); Q27757; Kinase-Glo luciferase, ATP luminescence, 8 min; 200,000 compounds, 0.28% hits; AID 1379; Potency, µM (top dose mostly 38.3 µM), usual class: inhibitors; also: nearly all actives have a fitted effect of over 60% in size
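Recombinant Kinase-Glo luciferase, 10 uM ATP (linear range), luciferin; imidazole pH 7.2 / KCl / MgCl2 / Tween / BSA buffer; 8 min RT; luminescence.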
NPC1 promoter act – activators of NPC1 promoter. Huh7 NPC1 promoter luciferase reporter, 24 h. 320,000 compounds, 2.4% hits. Potency, µM (titrated, usually from 9.22 µM), usual class: activators; also: nearly all actives have a fitted effect of over 60% in size
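Luminescence read-out of NPC1 promoter-driven luciferase in stably transfected Huh7 cells; compounds delivered in DMSO and left 24 h at 37C, 5% CO2, qHTS titration format.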
FLuc counter – firefly luciferase modulation, counter-screen for miR-21 project; P08659; purified FLuc, Km substrates, luminescence inhibition; Potency, µM (top dose mostly 57.5 µM), most hits filed as inhibitors; 360,000 compounds, 6.9% hits; AID 588342; also: nearly all actives have a fitted effect of over 55% in size
Target sequence (P08659 whole entry, looked up): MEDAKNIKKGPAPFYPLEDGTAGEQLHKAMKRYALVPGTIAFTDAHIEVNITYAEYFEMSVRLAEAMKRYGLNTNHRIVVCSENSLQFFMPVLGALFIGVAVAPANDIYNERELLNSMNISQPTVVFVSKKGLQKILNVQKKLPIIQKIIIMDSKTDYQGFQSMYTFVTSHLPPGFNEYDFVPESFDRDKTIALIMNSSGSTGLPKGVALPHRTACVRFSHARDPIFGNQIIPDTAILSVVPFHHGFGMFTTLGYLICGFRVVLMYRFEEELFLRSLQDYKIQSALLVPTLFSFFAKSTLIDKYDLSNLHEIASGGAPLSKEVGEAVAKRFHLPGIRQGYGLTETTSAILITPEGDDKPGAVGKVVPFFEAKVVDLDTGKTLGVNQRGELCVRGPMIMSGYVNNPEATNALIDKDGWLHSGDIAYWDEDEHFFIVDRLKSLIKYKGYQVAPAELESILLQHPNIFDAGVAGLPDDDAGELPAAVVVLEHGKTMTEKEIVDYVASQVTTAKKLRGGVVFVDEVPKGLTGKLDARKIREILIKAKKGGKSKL
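Purified P. pyralis luciferase, 10 nM final, with Km-level 10 uM D-luciferin and 10 uM ATP in 50 mM Tris acetate pH 7.5, 10 mM Mg acetate, 0.01% Tween-20, 0.05% BSA; 6-point qHTS titration about 60 µM downward; luminescence read.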
Rab9 promoter act – activates the Rab9 promoter; Huh7 Rab9 promoter-luciferase reporter, luminescence, 24 h; Potency, µM (doses to about 9.22 µM), most hits filed as activators; 320,000 compounds, 2.8% hits; AID 485297; also: nearly all actives have a fitted effect of over 60% in size
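Huh7 cells stably carrying a Rab9 promoter-luciferase reporter, 1500 cells per well in OP-MEM I with 10% FBS, treated with compound 24 hours at 37C. Luciferase activity read by luminescence after 10 minutes with Amplite reagent.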
ELG1 genotoxic – genotoxicity induction in ELG1-luciferase HEK293T cells; Potency, µM (highest dose often 46 µM), hits mostly activators; 330,000 compounds, 1.3% hits; HEK293T ELG1-luciferase reporter, luminescence, 16 h; also: nearly all actives have a fitted effect of over 60% in size
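After overnight (16 hr) compound treatment at 37 °C, ELG1-luciferase HEK293T cells were lysed with ONE-Glo; luminescence quantified 30 min later at room temperature.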
Numbers stand for hits; 0 = inactive; ? = inconclusive; - = no result given; [ ] = remark or other dose. Calls follow the shape of the dose curve; as a rule, active = well fitted curve in the direction sought with a large enough effect; inconclusive = small, poorly fitted or top-dose-only effect, or another doubt; inactive = no such curve, though single readings can be large; an effect the other way counts as inactive or inconclusive.

SMILES	SMN2 splice enh	Luc counter	NPC1 promoter act	FLuc counter	Rab9 promoter act	ELG1 genotoxic
Cc1oc2ccc(O)cc2c1C(=O)c1ccc(Cl)cc1	0	0	0	?	0	0
C=CCN(CC=C)CCOc1ccc(C)cc1[N+](=O)[O-]	0	0	0	24µM	0	0
CC1CCc2sc(C(=O)NNS(=O)(=O)c3ccc(F)c(F)c3F)cc2C1 (stereo not drawn)	-	-	0	11µM	0	0
COc1ccc(CCNC(=O)CCCn2c(=O)c3ccccc3n(Cc3ccccc3)c2=O)cc1OC	0	-	-	0	-	-
CCC(C)NC(=O)Cn1ncc2c(C)n(Cc3ccc(F)cc3)c(C)c2c1=O (stereo not drawn)	0	-	-	0	-	-
COc1ccc(-c2csc(Nc3cc(C)ccn3)n2)cc1C	-	-	0	8.49µM	?	0
O=C1OC2(CCCCC2)CC2=C1C1O[C@](CCCCN3C(=O)c4ccccc4C3=O)(Cc3ccccc31)O2	-	-	0[1.84 µM]	0[11.5 µM]	0[1.84 µM]	-
CC1Cc2ccccc2N1S(=O)(=O)c1cccc(C(=O)N2CCN(c3ncccn3)CC2)c1 (stereo not drawn)	0.562µM	0	0	0	0	0
CN[C@@H](c1ccncc1)[C@@H](NC)c1ccncc1	0[9.22 µM]	0[7.66 µM]	-	-	-	-
Cc1nc2ccc(NC(=O)Cc3cccs3)cc2s1	?	0	4µM	7.6µM	2.5µM	?
COc1cccc(-c2nc(-c3ccncc3)no2)c1	-	-	2.82µM	5.36µM	1.41µM	?
COc1ccccc1N1CCN(C(=O)C2CCN(S(=O)(=O)c3cccs3)CC2)CC1	0	-	-	0	-	-
O=C(Nc1ccccc1)OCc1cncs1	0	0	0	0	0	0
CC(=O)Nc1ccc(NC(=O)CCc2nc3cccnc3n2Cc2cccs2)cc1	0	-	-	0	-	-
CC(C)NC(=O)c1ccccc1-c1nc(-c2ccccc2Cl)no1	-	-	0	15µM	0	0
CCn1cc(S(=O)(=O)c2ccccc2)c(=O)c2cc(F)c(N3CCCCCC3)cc21	-	-	-	0	-	-
O=C(/C=C/c1ccccc1)OCc1cncs1	0	0	0	26.9µM	?	?
CCCN1Cc2cccc(C(=O)Nc3ccc4c(c3)OCCO4)c2C1=O	0	0	0	15.1µM	0	0
COc1ccc(-c2c(C#N)c(SCC(=O)Nc3ccc(C)c(C)c3)nc(C)c2C(=O)Nc2ccccc2)cc1OC	0	-	-	0	-	-
COc1ccc(C(=O)NCC2OCCc3ccccc32)cc1OC (stereo not drawn)	0	0	0	0	0	0
CN(C)Cc1ccc(C(C)(C)C)cc1-c1cc(C(C)(C)C)ccc1CN(C)C	0[9.22 µM]	0[7.66 µM]	-	-	-	-
CSc1ccc(/C=N/NC(=O)c2ccccc2Cl)cc1	0	0	0	15µM	?	?
COc1ccc2c(c1)C(=O)[C@@H](OC(=O)NC1CCCC1)[C@H](c1ccc(OC)c(Br)c1)O2	0	0	-	-	-	-
N/C(=N\OC(=O)Cc1ccccc1[N+](=O)[O-])c1ccccn1	0	0	0	?	0[1.84 µM]	?
Oc1cc2c(cc1O)[C@@H]1c3ccc(O)c(O)c3OC[C@]1(O)C2	0	0	-	-	-	-
SMILES	SMN2 splice enh	Luc counter	NPC1 promoter act	FLuc counter	Rab9 promoter act	ELG1 genotoxic
COc1ccc(NC(=O)c2coc(C)c2)cc1	-	-	?	23.9µM	?	?
O=C1OC(Nc2nccs2)c2ccccc21 (stereo not drawn)	0	0	?	0	0	0
Cc1cc(C(=O)Cn2nc(C(=O)O)c3ccccc3c2=O)c(C)n1-c1ccccc1	0	0	0	0.95µM	?	?
Cc1ncc(CO)c(/C=N/N=C/c2ccccc2O)c1O	0	0	0	2.4µM	0	?
Cc1ccc(C(=O)Nc2cccc(Oc3ccccc3)c2)o1	0	0	0	19µM	?	?
Cc1nc2ccc(-c3nc4ccccc4[nH]3)cc2[nH]1	2.8µM	?	1.4µM	4.8µM	0.63µM	0
COc1ccc(/C=N/NC(=O)c2nc(-c3ccccc3)n(-c3ccccc3)n2)cc1	0	0	0	15µM	0	0
CSc1ncccc1C(=O)OCC(=O)NC(N)=O	0	0	0	0	0	0
Cc1ccc(NC(=O)CSc2nnc(NC(=O)c3ccc(S(=O)(=O)N4CCOCC4)cc3)s2)cc1	?	0	0	2.7µM	0	0
O=C1C(=O)c2c(C(=O)c3ccccc3)coc2-c2ccccc21	0	0	0	?	0	10µM
COc1ccccc1CNC(=O)c1oc2ccccc2c1C	-	-	0	0	0	0
c1ccc2c(c1)nc(Nc1ccc(N3CCCCC3)cc1)c1nncn12	-	-	0	4.78µM	0	0
COc1ccc(CSc2nc3ccccc3[nH]2)cc1	?	8.9µM	0.4µM	1.5µM	0.5µM	?
COc1ccc(SCC(=O)c2cc(C)c(OC(=S)N(C)C)c(C)c2)cc1	0	0	0	17µM	?	0
CCc1ccccc1Nc1nn2c(=O)c3ccc(C(=O)NC4CCC(C)CC4)cc3nc2s1 (stereo not drawn)	-	-	-	0	-	-
O=C(Nc1ccc(NC(=O)c2cc3ccccc3o2)cc1)c1ccco1	-	-	0	0	0	0
COc1cccc(/C=C/C(=O)NNC(=O)c2ccco2)c1OC	-	-	?	11µM	4µM	?
O=C(N/N=C/c1ccccc1)c1ccc(-c2ccccc2)cc1	-	-	0	0	?	0
CC1CCN(C(=O)c2cc(-c3ccccc3O)on2)CC1	?	0	2.5µM	2.7µM	3.2µM	2.6µM
Cn1c(NCc2c[nH]c3ccccc23)nc2ccccc21	11.2µM	0	2.24µM	9.53µM	2µM	0
O=C(N/N=C/c1ccc(C(F)(F)F)cc1)c1ccc(O)cc1	0	0	0	11µM	0	0
COc1ccc(NC(=O)c2cc3ccccc3cc2OC)cc1OC	-	-	0	27µM	0	0
Cc1cc(N)n2nc(-c3ccccc3)c(-c3ccccc3)c2n1	-	-	0	0	0	0
Cc1ccc(-c2nn3c(=O)cc(CN4CCN(C(=O)/C=C/c5ccccc5)CC4)nc3s2)cc1	-	-	-	0	-	-
COc1cccc(NC(=O)CSc2nc(-c3ccccc3Cl)nc3c2Cc2c(CO)cnc(C)c2O3)c1	-	-	-	0	-	-
SMILES	SMN2 splice enh	Luc counter	NPC1 promoter act	FLuc counter	Rab9 promoter act	ELG1 genotoxic
CCOC(=O)c1[nH]c(C)c(C(=O)Nc2ccc3c(c2)OCCO3)c1C	0	0	0	?	0	0
Fc1ccc(Nc2nc(SCc3ccccc3F)nc3ccccc23)cc1	-	-	-	0	-	-
CC(=O)c1c(C)[nH]c(C(=O)Nc2ccc3c(c2)OCCO3)c1C	5.6µM	0	1.8µM	4.8µM	1.3µM	?
COc1ccc(OC)c(Nc2ncnc3sc(-c4ccccc4)cc23)c1	0	0	0	?	0	0
Cc1ccccc1C(=O)Nc1ccc(N2CCOCC2)nc1	0	0	0	?	0	0
CCOC(=O)C1CCN(S(=O)(=O)C(F)(F)c2nc3ccccc3s2)CC1	0	0	0	26.9µM	0	0
O=C(CSc1cccc[n+]1[O-])c1cc2ccccc2o1	0	0	?	19µM	?	?
N#Cc1c(SCC(=O)Nc2nc3ccc(Br)cc3s2)sc2c(O)cc(=O)[nH]c12	-	-	0	?	0	0
CCOc1ccc2[nH]c(C(=O)N/N=C/c3ccccc3OC)cc2c1	-	-	0	15µM	0	0
